Experimental data taken from PubChem BioAssay AID1159580 (chemical genetic matrix, 2015).
“And” between values parts separate entries of the source, which are not always exact repeats. Identical values can stand only once. In all, about 5,500 compounds went through this assay and about 2,000 (36%) were called active. Roughly 18% stayed inconclusive and do not appear here. This is one part of the list. A number with no mark means an inactive call. Rule as the data show it: active = normalized growth mostly below about 0.91 (no sharp cut-off); inconclusive = no clear call, values can overlap the other calls; inactive = mostly above about 0.92.

Assay: chemical genetic growth profiling, strain panel (AID 1159580);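 also: tested at 20 µM; growth read once vehicle control cultures reached saturation at 30 °C; 1 = growth at the plate median or of vehicle wells; lower values mean less growth of the strain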
Details: S. cerevisiae deletion strains, growth OD

CC(=O)Oc1cccc2c1C(=O)c1c(OC(C)=O)cc(C(=O)O)cc1C2=O
normalized growth (locus YAL013W, strain DEP1, active compounds read low): 1 | normalized growth (locus YAL021C, strain ccr4, active compounds read low): 0.969 | normalized growth (locus YAL026C, strain drs2, active compounds read low): 0.896 (active) | normalized growth (locus YAL030W, strain snc1, active compounds read low): 0.93 | normalized growth (locus YBL061C, strain skt5, active compounds read low): 0.915 (active) | normalized growth (locus YBR009C, strain hhf1, active compounds read low): 0.919 | normalized growth (locus YBR021W, strain FUR4, active compounds read low): 0.994 | normalized growth (locus YBR023C, strain chs3, active compounds read low): 0.918 | normalized growth (locus YBR171W, strain sec66, active compounds read low): 0.957 | normalized growth (locus YBR229C, strain ROT2, active compounds read low): 1.01 | normalized growth (locus YBR231C, strain swc5, active compounds read low): 0.874 (active) | normalized growth (locus YBR279W, strain paf1, active compounds read low): 0.972 | normalized growth (locus YCL011C, strain gbp2, active compounds read low): 0.923 | normalized growth (locus YCL016C, strain dcc1, active compounds read low): 0.946 | normalized growth (locus YCL029C, strain bik1, active compounds read low): 0.585 (active) | normalized growth (locus YCL061C, strain MRC1, active compounds read low): 0.896 (active) | normalized growth (locus YCL069W, strain vba3, active compounds read low): 0.951 | normalized growth (locus YCR088W, strain abp1, active compounds read low): 0.929 | normalized growth (locus YDL005C, strain med2, active compounds read low): 0.943 | normalized growth (locus YDL035C, strain GPR1, active compounds read low): 1.01 | normalized growth (locus YDL040C, strain nat1, active compounds read low): 0.961 | normalized growth (locus YDL074C, strain BRE1, active compounds read low): 1.03 | normalized growth (locus YDL101C, strain DUN1, active compounds read low): 1.01 | normalized growth (locus YDL134C, strain PPH21, active compounds read low): 1.02 | normalized growth (locus YDL185W, strain tfp1, active compounds read low): 0.993 | normalized growth (locus YDL192W, strain arf1, active compounds read low): 0.175 (active) | normalized growth (locus YDR001C, strain nth1, active compounds read low): 0.93 | normalized growth (locus YDR069C, strain doa4, active compounds read low): 0.865 (active) | normalized growth (locus YDR101C, strain arx1, active compounds read low): 0.438 (active) | normalized growth (locus YDR137W, strain rgp1, active compounds read low): 0.97 | normalized growth (locus YDR150W, strain NUM1, active compounds read low): 1 | normalized growth (locus YDR159W, strain sac3, active compounds read low): 0.9 | normalized growth (locus YDR162C, strain NBP2, active compounds read low): 0.99 | normalized growth (locus YDR195W, strain ref2): 0.991 | normalized growth (locus YDR297W, strain sur2, active compounds read low): 0.913 (active) | normalized growth (locus YDR318W, strain mcm21, active compounds read low): 0.32 (active) | normalized growth (locus YDR334W, strain swr1, active compounds read low): 0.957 | normalized growth (locus YDR335W, strain msn5, active compounds read low): 0.949 | normalized growth (locus YDR388W, active compounds read low): 0.171 (active) | normalized growth (locus YDR392W, strain spt3, active compounds read low): 0.84 | normalized growth (locus YDR502C, strain sam2, active compounds read low): 0.341 (active) | normalized growth (locus YEL003W, strain gim4, active compounds read low): 0.954 | normalized growth (locus YEL037C, strain rad23, active compounds read low): 0.962 | normalized growth (locus YEL061C, strain CIN8 (second series), active compounds read low): 0.932 | normalized growth (locus YEL061C, strain CIN8, active compounds read low): 0.992 | normalized growth (locus YER015W, strain faa2, active compounds read low): 0.92 (active) | normalized growth (locus YER016W, strain bim1, active compounds read low): 0.945 | normalized growth (locus YER110C, active compounds read low): 0.643 (active) | normalized growth (locus YER111C, strain swi4, active compounds read low): 0.963 | normalized growth (locus YER155C, strain BEM2 (second series), active compounds read low): 0.858 (active) | normalized growth (locus YER155C, strain BEM2, active compounds read low): 1.01 | normalized growth (locus YER167W, strain BCK2, active compounds read low): 1 | normalized growth (locus YFR010W, strain ubp6, active compounds read low): 0.943 | normalized growth (locus YGL078C, strain dbp3, active compounds read low): 1 | normalized growth (locus YGL086W, strain mad1, active compounds read low): 0.337 (active) | normalized growth (locus YGL167C, strain pmr1, active compounds read low): 0.906 (active) | normalized growth (locus YGL173C, strain kem1, active compounds read low): 0.929 | normalized growth (locus YGL227W, strain vid30, active compounds read low): 0.962 | normalized growth (locus YGL240W, strain doc1, active compounds read low): 0.832 (active) | normalized growth (locus YGL248W, strain PDE1, active compounds read low): 1.01 | normalized growth (locus YGL253W, strain hxk2, active compounds read low): 0.932 | normalized growth (locus YGR078C, strain PAC10, active compounds read low): 1 | normalized growth (locus YGR135W, strain pre9, active compounds read low): 0.3 (active) | normalized growth (locus YGR229C, strain SMI1, active compounds read low): 1.02 | normalized growth (locus YGR252W, strain gcn5, active compounds read low): 0.33 (active) | normalized growth (locus YHR013C, strain ard1, active compounds read low): 0.991 | normalized growth (locus YHR027C, strain rpn1, active compounds read low): 0.942 | normalized growth (locus YHR030C, strain SLT2, active compounds read low): 0.999 and 0.943 | normalized growth (locus YHR079C, strain IRE1 (second series), active compounds read low): 0.481 (active) | normalized growth (locus YHR079C, strain IRE1, active compounds read low): 0.964 | normalized growth (locus YHR094C, strain hxt1, active compounds read low): 0.476 (active) | normalized growth (locus YHR129C, strain ARP1, active compounds read low): 1.01 | normalized growth (locus YHR142W, strain chs7, active compounds read low): 0.939 | normalized growth (locus YHR200W, strain rpn10, active compounds read low): 0.354 (active) | normalized growth (locus YIL066C, strain RNR3, active compounds read low): 1.02 | normalized growth (locus YIL073C, strain SPO22, active compounds read low): 0.995 | normalized growth (locus YIL125W, strain kgd1, active compounds read low): 1 | normalized growth (locus YIR030C, strain dcg1, active compounds read low): 0.456 (active) | normalized growth (locus YJL092W, strain hpr5, active compounds read low): 0.916 (active) | normalized growth (locus YJL095W, strain BCK1 (second series), active compounds read low): 0.909 (active) | normalized growth (locus YJL095W, strain BCK1, active compounds read low): 0.994 and 0.953 | normalized growth (locus YJL115W, strain asf1, active compounds read low): 0.939 | normalized growth (locus YJL129C, strain trk1, active compounds read low): 1 | normalized growth (locus YJL134W, strain LCB3, active compounds read low): 1.01 | normalized growth (locus YJL154C, strain vps35, active compounds read low): 0.953 | normalized growth (locus YJL164C, strain tpk1, active compounds read low): 0.875 (active) | normalized growth (locus YJL166W, strain qcr8, active compounds read low): 0.871 (active) | normalized growth (locus YJL168C, strain set2, active compounds read low): 0.545 (active) | normalized growth (locus YJL187C, strain SWE1 (second series), active compounds read low): 1.01 | normalized growth (locus YJL187C, strain SWE1, active compounds read low): 0.931 | normalized growth (locus YJR043C, strain POL32, active compounds read low): 0.998 | normalized growth (locus YJR066W, strain TOR1, active compounds read low): 0.902
